# Results: publication PMC12864922, “TDP-43 directly inhibits mRNA accumulation in neurites through modulation of mRNA stability”
# Whole data set: some 9,900 sequences, median “r (bound/input frequency ratio)” near 0.7, cut for the highest 2% near 6.5. Many of the other results were omitted from the sample, so the highest values are more common in it than they were.
# B1: ENSMUSG00000061578.1477|Ksr2 (ssRNA)
# RNA: GGGAGUUCUACAGUCCGACGAUCGCUUCGAUAUCCGCAUGCUAUGGAUUGAUUUGUGAAUGAAUGGAUGAAUGGAUGGGUAGGUGGGUGGAUGCAUAGGCAAGUAGAUGAAUGAAUAUGUGGGUAGAAGGGUGAGUGGGUGGAUGAAUGGAUGGAUAGGUUGGUAGGUUAAUGUAUUCGUGGAUGGGUGAAUGGAUGGAUGGAUAGAUAGAUGGGAAGGUGGAUGGACAGAUGGAUGGAUGGAUAGAUAGAUGGACAGGUGGUUGGUGGAUAAAUGAGUGAAUGAUUAUGUUGAUAGAUAUGUCUCUUGCGGUCGCACUAGUGUGGAAUUCUCGGGUGUCAAGG
# B2: ENSMUSG00000061578.1466|Ksr2 (ssRNA)
# RNA: GGGAGUUCUACAGUCCGACGAUCGCUUCGAUAUCCGCAUGCUAUAUGAAUGAAUGGAUGAAUGGAUGGGUGAAUGGAUGGAUAGGUAUGUGAAUAAAUGGAUGGAUGGAUGGAUUGAUUUGUGAAUGAAUGGAUGAAUGGAUGGGUAGGUGGGUGGAUGCAUAGGCAAGUAGAUGAAUGAAUAUGUGGGUAGAAGGGUGAGUGGGUGGAUGAAUGGAUGGAUAGGUUGGUAGGUUAAUGUAUUCGUGGAUGGGUGAAUGGAUGGAUGGAUAGAUAGAUGGGAAGGUGGAUGGACAGAUGGAUGCUCUUGCGGUCGCACUAGUGUGGAAUUCUCGGGUGUCAAGG
# B3: ENSMUSG00000061578.1472|Ksr2 (ssRNA)
# RNA: GGGAGUUCUACAGUCCGACGAUCGCUUCGAUAUCCGCAUGCUAGAUAGGUAUGUGAAUAAAUGGAUGGAUGGAUGGAUUGAUUUGUGAAUGAAUGGAUGAAUGGAUGGGUAGGUGGGUGGAUGCAUAGGCAAGUAGAUGAAUGAAUAUGUGGGUAGAAGGGUGAGUGGGUGGAUGAAUGGAUGGAUAGGUUGGUAGGUUAAUGUAUUCGUGGAUGGGUGAAUGGAUGGAUGGAUAGAUAGAUGGGAAGGUGGAUGGACAGAUGGAUGGAUGGAUAGAUAGAUGGACAGGUGGUUGGUGGAUAACUCUUGCGGUCGCACUAGUGUGGAAUUCUCGGGUGUCAAGG
# B4: ENSMUSG00000061578.1468|Ksr2 (ssRNA)
# RNA: GGGAGUUCUACAGUCCGACGAUCGCUUCGAUAUCCGCAUGCUAGAUGAAUGGAUGGGUGAAUGGAUGGAUAGGUAUGUGAAUAAAUGGAUGGAUGGAUGGAUUGAUUUGUGAAUGAAUGGAUGAAUGGAUGGGUAGGUGGGUGGAUGCAUAGGCAAGUAGAUGAAUGAAUAUGUGGGUAGAAGGGUGAGUGGGUGGAUGAAUGGAUGGAUAGGUUGGUAGGUUAAUGUAUUCGUGGAUGGGUGAAUGGAUGGAUGGAUAGAUAGAUGGGAAGGUGGAUGGACAGAUGGAUGGAUGGAUAGAUACUCUUGCGGUCGCACUAGUGUGGAAUUCUCGGGUGUCAAGG
# B5: ENSMUSG00000061578.1473|Ksr2 (ssRNA)
# RNA: GGGAGUUCUACAGUCCGACGAUCGCUUCGAUAUCCGCAUGCUAUAUGUGAAUAAAUGGAUGGAUGGAUGGAUUGAUUUGUGAAUGAAUGGAUGAAUGGAUGGGUAGGUGGGUGGAUGCAUAGGCAAGUAGAUGAAUGAAUAUGUGGGUAGAAGGGUGAGUGGGUGGAUGAAUGGAUGGAUAGGUUGGUAGGUUAAUGUAUUCGUGGAUGGGUGAAUGGAUGGAUGGAUAGAUAGAUGGGAAGGUGGAUGGACAGAUGGAUGGAUGGAUAGAUAGAUGGACAGGUGGUUGGUGGAUAAAUGAGUCUCUUGCGGUCGCACUAGUGUGGAAUUCUCGGGUGUCAAGG
# B6: ENSMUSG00000061578.1467|Ksr2 (ssRNA)
# RNA: GGGAGUUCUACAGUCCGACGAUCGCUUCGAUAUCCGCAUGCUAUGAAUGGAUGAAUGGAUGGGUGAAUGGAUGGAUAGGUAUGUGAAUAAAUGGAUGGAUGGAUGGAUUGAUUUGUGAAUGAAUGGAUGAAUGGAUGGGUAGGUGGGUGGAUGCAUAGGCAAGUAGAUGAAUGAAUAUGUGGGUAGAAGGGUGAGUGGGUGGAUGAAUGGAUGGAUAGGUUGGUAGGUUAAUGUAUUCGUGGAUGGGUGAAUGGAUGGAUGGAUAGAUAGAUGGGAAGGUGGAUGGACAGAUGGAUGGAUGGACUCUUGCGGUCGCACUAGUGUGGAAUUCUCGGGUGUCAAGG
# B7: ENSMUSG00000061578.1471|Ksr2 (ssRNA)
# RNA: GGGAGUUCUACAGUCCGACGAUCGCUUCGAUAUCCGCAUGCUAUGGAUGGAUAGGUAUGUGAAUAAAUGGAUGGAUGGAUGGAUUGAUUUGUGAAUGAAUGGAUGAAUGGAUGGGUAGGUGGGUGGAUGCAUAGGCAAGUAGAUGAAUGAAUAUGUGGGUAGAAGGGUGAGUGGGUGGAUGAAUGGAUGGAUAGGUUGGUAGGUUAAUGUAUUCGUGGAUGGGUGAAUGGAUGGAUGGAUAGAUAGAUGGGAAGGUGGAUGGACAGAUGGAUGGAUGGAUAGAUAGAUGGACAGGUGGUUGGUCUCUUGCGGUCGCACUAGUGUGGAAUUCUCGGGUGUCAAGG
# B8: ENSMUSG00000061578.1462|Ksr2 (ssRNA)
# RNA: GGGAGUUCUACAGUCCGACGAUCGCUUCGAUAUCCGCAUGCUAGAUGGGUAGGUGGGUAGAUAGGUAUAUGAAUGAAUGGAUGAAUGGAUGGGUGAAUGGAUGGAUAGGUAUGUGAAUAAAUGGAUGGAUGGAUGGAUUGAUUUGUGAAUGAAUGGAUGAAUGGAUGGGUAGGUGGGUGGAUGCAUAGGCAAGUAGAUGAAUGAAUAUGUGGGUAGAAGGGUGAGUGGGUGGAUGAAUGGAUGGAUAGGUUGGUAGGUUAAUGUAUUCGUGGAUGGGUGAAUGGAUGGAUGGAUAGAUAGAUGCUCUUGCGGUCGCACUAGUGUGGAAUUCUCGGGUGUCAAGG
# B9: ENSMUSG00000061578.1458|Ksr2 (ssRNA)
# RNA: GGGAGUUCUACAGUCCGACGAUCGCUUCGAUAUCCGCAUGCUAGAAUGAAUGGAUGAUGGAUGAAUGGAUGGGUAGGUGGGUAGAUAGGUAUAUGAAUGAAUGGAUGAAUGGAUGGGUGAAUGGAUGGAUAGGUAUGUGAAUAAAUGGAUGGAUGGAUGGAUUGAUUUGUGAAUGAAUGGAUGAAUGGAUGGGUAGGUGGGUGGAUGCAUAGGCAAGUAGAUGAAUGAAUAUGUGGGUAGAAGGGUGAGUGGGUGGAUGAAUGGAUGGAUAGGUUGGUAGGUUAAUGUAUUCGUGGAUGGGUGCUCUUGCGGUCGCACUAGUGUGGAAUUCUCGGGUGUCAAGG
# B10: ENSMUSG00000061578.1460|Ksr2 (ssRNA)
# RNA: GGGAGUUCUACAGUCCGACGAUCGCUUCGAUAUCCGCAUGCUAGAUGGAUGAAUGGAUGGGUAGGUGGGUAGAUAGGUAUAUGAAUGAAUGGAUGAAUGGAUGGGUGAAUGGAUGGAUAGGUAUGUGAAUAAAUGGAUGGAUGGAUGGAUUGAUUUGUGAAUGAAUGGAUGAAUGGAUGGGUAGGUGGGUGGAUGCAUAGGCAAGUAGAUGAAUGAAUAUGUGGGUAGAAGGGUGAGUGGGUGGAUGAAUGGAUGGAUAGGUUGGUAGGUUAAUGUAUUCGUGGAUGGGUGAAUGGAUGGAUGCUCUUGCGGUCGCACUAGUGUGGAAUUCUCGGGUGUCAAGG
# B11: ENSMUSG00000061578.1475|Ksr2 (ssRNA)
# RNA: GGGAGUUCUACAGUCCGACGAUCGCUUCGAUAUCCGCAUGCUAUGGAUGGAUGGAUGGAUUGAUUUGUGAAUGAAUGGAUGAAUGGAUGGGUAGGUGGGUGGAUGCAUAGGCAAGUAGAUGAAUGAAUAUGUGGGUAGAAGGGUGAGUGGGUGGAUGAAUGGAUGGAUAGGUUGGUAGGUUAAUGUAUUCGUGGAUGGGUGAAUGGAUGGAUGGAUAGAUAGAUGGGAAGGUGGAUGGACAGAUGGAUGGAUGGAUAGAUAGAUGGACAGGUGGUUGGUGGAUAAAUGAGUGAAUGAUUAUGUCUCUUGCGGUCGCACUAGUGUGGAAUUCUCGGGUGUCAAGG
# B12: ENSMUSG00000061578.1470|Ksr2 (ssRNA)
# RNA: GGGAGUUCUACAGUCCGACGAUCGCUUCGAUAUCCGCAUGCUAGGUGAAUGGAUGGAUAGGUAUGUGAAUAAAUGGAUGGAUGGAUGGAUUGAUUUGUGAAUGAAUGGAUGAAUGGAUGGGUAGGUGGGUGGAUGCAUAGGCAAGUAGAUGAAUGAAUAUGUGGGUAGAAGGGUGAGUGGGUGGAUGAAUGGAUGGAUAGGUUGGUAGGUUAAUGUAUUCGUGGAUGGGUGAAUGGAUGGAUGGAUAGAUAGAUGGGAAGGUGGAUGGACAGAUGGAUGGAUGGAUAGAUAGAUGGACAGGUGCUCUUGCGGUCGCACUAGUGUGGAAUUCUCGGGUGUCAAGG
# B13: ENSMUSG00000031028.156|Tub (ssRNA)
# RNA: GGGAGUUCUACAGUCCGACGAUCGCUUCGAUAUCCGCAUGCUAAGCUCCCAUUAUUGCCAGCAUGCCAUGAUCAGUGAGGGCUGUGUGCCAUGCUUAGGGGGAUGGCGCAGGGUGAGGGGAGCAGAGGAUAUUUUAGGGCCACAAGAGCUCAGAGGUAGCGGACCUCUGUGUGGUUCACCAACAGCAAUGCUGAUCCCUGAGUAUAGGGCACAUGUCUCUUGGUUACCUCACUGGUUAAUGGCAGAGUUGAGAACCUCAAAUUCUUUUGUUCCUACUGUUGCCCAGAAACUAGACUCUCUGACCUCUUGCGGUCGCACUAGUGUGGAAUUCUCGGGUGUCAAGG
# Target: TDP-43 (Homo sapiens, UniProt Q13148 1-414)
# Sequence (Q13148 whole entry): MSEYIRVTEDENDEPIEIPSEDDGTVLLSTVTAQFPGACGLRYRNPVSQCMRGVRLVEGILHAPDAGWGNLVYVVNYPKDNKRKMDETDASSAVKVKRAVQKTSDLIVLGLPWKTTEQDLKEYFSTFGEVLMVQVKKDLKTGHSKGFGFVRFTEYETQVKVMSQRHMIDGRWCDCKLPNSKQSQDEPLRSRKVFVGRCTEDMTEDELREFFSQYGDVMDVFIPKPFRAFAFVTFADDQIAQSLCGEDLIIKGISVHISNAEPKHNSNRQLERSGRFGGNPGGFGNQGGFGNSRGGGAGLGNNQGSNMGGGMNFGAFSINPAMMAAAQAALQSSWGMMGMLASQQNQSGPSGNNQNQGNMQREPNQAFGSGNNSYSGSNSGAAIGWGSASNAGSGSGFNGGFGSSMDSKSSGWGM
# Assay: RNA Bind-n-Seq with designed 260-mer pool; 25 mM Tris-HCl, 150 mM KCl, 3 mM MgCl2, BSA (printed 500 mg/mL), 20 units/mL SUPERase IN; pH not stated; 500 nM RNA pool, 1 h, 4 C; TDP-43 5, 50, 500 nM; high values mean tight binding
# Conditions: protein: recombinant; tags: SBP (GST cleaved off with PreScission; pGEX-GST-SBP)
# How it was run: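 Binding (R) is the ratio of each oligo's mapped-read-normalized abundance in the bound fraction to its abundance in the input. To obtain it, SBP-tagged recombinant TDP-43 (5, 50 or 500 nM) on streptavidin beads was incubated with 500 nM of an in vitro-transcribed 260-nt 3′ UTR oligo pool for 1 h at 4 °C in 25 mM Tris-HCl, 150 mM KCl, 3 mM MgCl2, BSA and SUPERase IN. The RNA retained after washing was released with biotin, then reverse transcribed, amplified by PCR and sequenced.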
row,Binder,binding signal
1,B1,5.58 R (bound/input frequency ratio)
2,B2,5.78 R (bound/input frequency ratio)
3,B3,5.09 R (bound/input frequency ratio)
4,B4,14.4 R (bound/input frequency ratio)
5,B5,9.68 R (bound/input frequency ratio)
6,B6,3.46 R (bound/input frequency ratio)
7,B7,6.33 R (bound/input frequency ratio)
8,B8,5.83 R (bound/input frequency ratio)
9,B9,4.62 R (bound/input frequency ratio)
10,B10,6.72 R (bound/input frequency ratio)
11,B11,8.8 R (bound/input frequency ratio)
12,B12,5.59 R (bound/input frequency ratio)
13,B13,0.518 R (bound/input frequency ratio)
